In all, about 330,000 compounds went through this assay and about 4,100 (1.2%) were called active. Roughly 2% stayed inconclusive and do not appear here. This is one part of a sample in which actives are shown more often than they occur. Rule for the calls: active = max response of -50% or lower; inconclusive = between -30% and -50%; inactive = -30% or higher.
The molecules below were run against Phosphatidylinositol 5-phosphate 4-kinase type-2 alpha (Homo sapiens) (UniProt P48426) (assay: qHTS for Inhibitors of phosphatidylinositol 5-phosphate 4-kinase (PI5P4K)). Conditions: PI5P4Kalpha enzyme, ADP-Glo luminescence, 60 min; active compounds read low.
Outline: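 Luminescence from ADP-Glo served as readout of PI5P4Kalpha activity in a qHTS format. Reaction: enzyme, substrate, compound, ATP at 5 microM final, 60 min at RT.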
% is set by controls: 0 for no effect and ±100 for the full control effect.
Note: value at the top dose of about 77 µM.

Phosphatidylinositol 5-phosphate 4-kinase type-2 alpha (Homo sapiens), sequence (P48426 whole entry, looked up): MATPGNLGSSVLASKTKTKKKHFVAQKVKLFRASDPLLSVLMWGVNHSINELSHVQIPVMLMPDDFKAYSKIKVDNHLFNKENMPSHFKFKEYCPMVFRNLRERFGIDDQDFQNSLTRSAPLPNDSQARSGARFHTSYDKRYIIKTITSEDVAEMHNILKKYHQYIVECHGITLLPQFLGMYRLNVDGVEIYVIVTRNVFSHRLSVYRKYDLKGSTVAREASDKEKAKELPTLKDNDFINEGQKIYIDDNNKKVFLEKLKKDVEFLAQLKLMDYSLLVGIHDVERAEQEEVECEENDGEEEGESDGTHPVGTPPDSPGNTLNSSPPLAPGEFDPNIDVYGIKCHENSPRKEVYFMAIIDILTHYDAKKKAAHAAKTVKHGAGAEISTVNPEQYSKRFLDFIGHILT

Row | Structure (SMILES) | max response
1 | O=C(N/N=C/c1cc(Cl)cc([N+](=O)[O-])c1O)C(O)(c1ccccc1)c1ccccc1 | 3.34% (inactive)
2 | CC(=O)C1=CCC(c2ccccc2)N(S(=O)(=O)c2ccc(C)cc2)C1 (stereo not given) | -0.133% (inactive)
3 | O=C(NN=Cc1ccc(N2CCOCC2)cc1)c1cc2ccccc2cc1O | -58.2% (active)
4 | O=C1NC[C@H](CCCCN2C[C@H](Cc3ccc(O)cc3)N(CCc3ccccc3)C(=O)C2=O)N(CCc2ccccc2)C1=O | -2.29% (inactive)
5 | NC(Cc1ccc(F)cc1)c1csc(Nc2nncc3ccccc23)n1 (stereo not given) | -1.97% (inactive)
6 | CCNC(=S)NNC(=O)Cc1ccccc1 | 5.73% (inactive)
7 | O=C(Nc1ncc([N+](=O)[O-])s1)C1COc2ccccc2O1 (stereo not given) | -21.4% (inactive)
8 | CC1=C(C(=O)N(C(C)C)C(C)C)CC(CC(=O)NCC2CCCCC2)C(=O)N1Cc1ccccc1 (stereo not given) | -7.86% (inactive)
9 | CC(=O)Nc1ccc(C=Cc2ccc([N+](=O)[O-])cc2)cc1 | -5.32% (inactive)
10 | CN(C(=O)CN1CCN(c2cc(-c3ccc(OCc4ccccc4)cc3)ncn2)CC1)c1ccccc1 | -25% (inactive)
11 | COc1cccc(-c2cnc3c(NC(C)=O)cc(-c4cccc(NC(C)=O)c4)cn23)c1 | -7.23% (inactive)
12 | Cc1cc(N2C(=O)C(O)=C(C(=O)c3ccc(C)o3)C2c2ccc(OCc3ccccc3)cc2)no1 (stereo not given) | -59.9% (active)
13 | C=C1c2c(Cl)ccc(O)c2C(O)=C2C(=O)[C@]3(O)C(O)=C(C(N)=O)C(=O)[C@@H](N(C)C)[C@@H]3[C@@H](O)C12 (stereo not given in full) | -76.5% (active)
14 | Cc1ccsc1C(=O)N/N=C/c1ccc([N+](=O)[O-])cc1 | -10.5% (inactive)
15 | O=C(O)c1ccccc1N=N/C(=N/Nc1cc(S(=O)(=O)O)ccc1O)c1ccccc1 | -101% (active)
16 | CC1=NN(c2ccccc2)C(=O)C1C(=O)c1ccc([N+](=O)[O-])cc1 (stereo not given) | 0.85% (inactive)
17 | Cc1ccc(NS(=O)(=O)c2ccc(N/N=C/c3ccccc3OCC(=O)O)c([N+](=O)[O-])c2)c(C)c1 | 0.282% (inactive)
18 | CC1(C(=O)Nc2ccc3c(c2)OCCO3)CCN1C(=O)Cc1cc(F)ccc1F (stereo not given) | 2.77% (inactive)
19 | O=C(/C=C/c1c(Cl)cccc1Cl)NCc1ccccc1 | 3.82% (inactive)
20 | CC(=O)c1ccc(S(=O)(=O)N2CCC(Oc3ccc(-n4cnnn4)cc3)CC2)cc1 | -1.39% (inactive)
21 | CC1=C/C(=N\OS(=O)(=O)c2ccccc2)C=CC1=O | -78.8% (active)
22 | CCCCCc1c(Cc2ccccc2)ncn1CCc1ccccc1OC | -4.89% (inactive)
23 | CCOC(=O)CSc1nccc(N(C)C)c1C#N | -3.71% (inactive)
24 | NC(=O)CCN1CCN(S(=O)(=O)/C=C/c2ccccc2)CC1 | 0.132% (inactive)
25 | CCN1CCCC1CNC(=O)c1ccc2c(c1)NC(=O)/C(=C\c1ccccc1F)S2 (stereo not given) | -0.909% (inactive)

From PubChem BioAssay AID652105 (National Center for Advancing Translational Sciences (NCATS), 2013)
